Screening results as filed in PubChem BioAssay.
In the library only some 12% were active in any assay of this set; here they are far more common.
G9a inh: qHTS Assay for Inhibitors of Histone Lysine Methyltransferase G9a; Histone-lysine N-methyltransferase EHMT2 (Homo sapiens), Q96KQ7; G9a H3K9 monomethylation, AlphaScreen, 2 h; Potency, µM (doses to about 102 µM), without a hit: at the highest dose activity, negative = inhibition, hits mostly inhibitors; hit rate 8.8% among 350,000; AID 504332, 2011; further: on the % scale 0 is the no-effect control and ±100 the full control effect; nearly all actives have a fitted effect of over 75% in size
Target sequence (Q96KQ7 913-1193 limits assumed): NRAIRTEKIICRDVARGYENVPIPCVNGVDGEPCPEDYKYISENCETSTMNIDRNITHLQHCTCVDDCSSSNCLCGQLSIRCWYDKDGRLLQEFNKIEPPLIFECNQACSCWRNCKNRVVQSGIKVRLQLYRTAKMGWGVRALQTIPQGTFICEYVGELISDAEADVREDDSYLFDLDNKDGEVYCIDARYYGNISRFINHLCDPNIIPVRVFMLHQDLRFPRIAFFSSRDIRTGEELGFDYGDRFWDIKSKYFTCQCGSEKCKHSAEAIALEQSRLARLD
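Methyltransferase reactions run at room temperature for 2 h (20 nM enzyme, 500 nM biotin-H3K9 peptide, 20 uM SAM) after a 15 min compound preincubation; product detected by AlphaScreen beads and anti-H3K9me1 antibody.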
PLK1 PBD block: qHTS for Inhibitors of PLK1-PDB (polo-like kinase 1 - polo-box domain): Primary Screen | Serine/threonine-protein kinase PLK1 (Homo sapiens), P53350 | Plk1 PBD binding of FITC phosphopeptide, fluorescence polarization | Potency, µM, for the others: max response, negative = inhibition, most hits filed as inhibitors | hit rate 2.8% among 360,000 | AID 720504, 2013; further: series mostly up to about 57 µM; on the % scale 0 is the no-effect control and ±100 the full control effect; nearly all actives have a fitted effect of over 65% in size
HP1b chromo inh: HTS for Inhibitors of HP1-beta Chromodomain Interactions with Methylated Histone Tails; Chromobox protein homolog 1 (Homo sapiens), P83916; AlphaScreen HP1-beta / biotin-H3K9me3 peptide binding; Potency, µM (series often up to 114 µM), inactives show top-dose activity change, negative = inhibition, actives largely listed as inhibitors; hit rate 0.56% among 390,000; further: nearly all actives have a fitted effect of over 70% in size
Target sequence (P83916 whole entry, looked up): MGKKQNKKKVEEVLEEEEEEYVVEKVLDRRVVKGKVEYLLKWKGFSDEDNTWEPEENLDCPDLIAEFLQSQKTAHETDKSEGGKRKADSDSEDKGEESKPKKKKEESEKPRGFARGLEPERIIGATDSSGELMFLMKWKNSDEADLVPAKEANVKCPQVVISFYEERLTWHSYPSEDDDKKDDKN
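Compound inhibition of the preformed complex between 50 nM HP1-beta and 50 nM biotinylated H3K9me3 peptide was read by AlphaScreen. Buffer was PBS pH 7.4 with 0.01% Tween-20. Incubations ran 30 min at room temperature, with 10 ug/mL donor/acceptor beads.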
JMJD2A Tudor inh: qHTS Assay for Inhibitors of JMJD2A-Tudor Domain. AlphaScreen JMJD2A-Tudor / H3K4me3 peptide binding. Potency, µM (doses to about 114 µM), inactives show at the top dose activity change, negative = inhibition, hits mostly inhibitors. hit rate 4.4% among 390,000. AID 504339, 2011; further: on the % scale 0 is the no-effect control and ±100 the full control effect; nearly all actives have a fitted effect of over 50% in size
Sfp inh: qHTS Assay for Inhibitors of Bacillus subtilis Sfp phosphopantetheinyl transferase (PPTase); hit rate 3.5% among 310,000; Potency, µM, for inactives: largest response in the series, negative = inhibition, actives largely listed as inhibitors; Biochemical Sfp PPTase activity, qHTS;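 further: the enzyme is Sfp with the accession as filed and its product quenches rhodamine fluorescence; 0% = enzyme reaction without inhibitor and -100% = no enzyme wells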
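Compounds were incubated with enzyme (final 15 nM) for 15 min at room temperature before substrate addition started the reaction. Fluorescence at 525 nm excitation, 598 nm emission was recorded immediately and after 30 minutes.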
BAZ2B inh: qHTS Assay for Inhibitors of BAZ2B | AID 504333, 2011 | Bromodomain adjacent to zinc finger domain protein 2B (Homo sapiens), Q9UIF8 | Potency, µM (highest dose often 114 µM), inactives show at the highest dose activity change, negative = inhibition, hits mostly inhibitors | hit rate 4.4% among 360,000 | AlphaScreen BAZ2B-H3K14Ac peptide displacement; further: on the % scale 0 is the no-effect control and ±100 the full control effect; nearly all actives have a fitted effect of over 60% in size
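Multi-concentration screen (max 110 uM) measuring displacement of acetylated histone H3 peptide from BAZ2B by AlphaScreen, using 50 nM protein, 50 nM peptide and 10 ug/mL streptavidin donor plus Ni-chelate acceptor beads.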
Active calls of the source: *; u = inconclusive; x = no result given; [ ] = another dose, or the depositor's remark. The call rests on the fitted dose curve; in most records, active means well fitted curve in the direction sought with a large enough effect; inconclusive means small, poorly fitted or top-dose-only effect, or another doubt; inactive means no such curve, though single readings can be large; an effect the other way counts as inactive or inconclusive. Potency means the concentration at half of the fitted maximal effect.

SMILES | G9a inh | PLK1 PBD block | HP1b chromo inh | JMJD2A Tudor inh | Sfp inh | BAZ2B inh
Cc1ccc(CN(C)C(=O)COC(=O)CSc2cc(C)c3ccccc3n2)cc1 | 0%[12.7 µM] | -6% | 33% | -7% | x | -2%
COc1ccc(NC(=O)CN2CCC(C)CC2)cc1 | -6%[59 µM] | -1% | 22% | -6% | 19% | -2%
Brc1ccc(OCCCCN2CCCCC2)cc1 | x | -5% | 18% | -13% | 3% | 7%
c1ccc2cc(N3CCCCC3)ccc2c1 | x | 0% | 28%[57 µM] | -30% | x | x
COCCn1nnnc1C(c1cccc(C(F)(F)F)c1)N1CCOCC1 (stereo not given) | u | -2% | 33% | -10% | 1% | -14%
O=C(CNCc1ccc(Cl)cc1)Nc1ccc(C(=O)N2CCCCC2)cc1 | 7.1µM* | 6% | 45µM* | 1.1µM* | u | 56µM*
COC(=O)c1ccccc1OCCOCCOc1cccc2cccnc12 | 5%[59 µM] | u | u | -30%[57.1 µM] | -20% | -32%
C=CCn1c(SCC(=O)c2ccc(Cl)cc2)nnc1-c1ccc2c(c1)OCO2 | u | -1% | 22% | 0% | 7% | u
O=C(c1cc(C(F)(F)F)cc(C(F)(F)F)c1)N1CCC2(CC1)CN(c1ccccn1)C2 | 7%[12.7 µM] | x | x | x | 14% | x
CCN(CC)CCN(CC(=O)N(C1CCCCC1)C1CCCCC1)C(=O)c1cccnc1 | 50µM* | -1% | 36% | -9% | -23% | u
CC1CC(C)CN(C(=O)COC(=O)Cc2ccc(Cl)cc2)C1 (stereo not given) | -5%[2.33 µM] | -3% | 24% | 2% | 5% | -3%
O=C(Oc1ccc(F)cc1)c1ccc2c(=O)n3c(nc2c1)CCC3 | 50µM* | -4% | 19% | -12% | x | -1%
CC(C)(C)OC(=O)N[C@@H](C(=O)OC(C)(C)C)c1ccc2ccccc2c1 | -8%[0.501 µM] | -9% | 27% | -14% | x | -1%
S=c1[nH]nc(C2CCCCC2)n1/N=C/c1ccco1 | 1.4µM* | -18% | -5% | 13µM* | -2% | -9%
Cc1ccc(OCCOC(=O)c2nc3nccc(C)n3n2)cc1 | -1% | 27µM* | -9% | -22%[11.4 µM] | 16% | -13%
CC(C)C[C@H]1CNC(=O)C(=O)N1C[C@H]1CCCN1C[C@H](CC(C)C)N1C[C@H](Cc2ccccc2)N(CCc2ccccc2)C(=O)C1=O | x | -2% | x | x | x | x
O=C(c1cc(C(F)(F)F)cc(C(F)(F)F)c1)N1CCC2(CC1)CN(Cc1ccccc1)C2 | -7%[12.7 µM] | x | x | x | 37% | x
CCOc1ccc(NCC(=O)c2ccc(C)cc2)cc1 | -9%[59 µM] | -11% | -15% | u | 15% | 35µM*
CC(C)Cn1c(-c2ccccc2F)n[nH]c1=S | 1.4µM* | -19% | -14% | 4µM* | u | 16%
CCOc1ccc(CCn2c(-c3ccco3)nc3ccccc3c2=O)cc1OCC | u | -4% | 6% | -23% | 56µM* | u
COC(=O)C1=C(C)N(Cc2ccccc2)C(=NCC(C)C)N[C@H]1c1cccc(F)c1 | 2%[12.7 µM] | -15% | 11% | 25µM* | -5% | u
c1ccc(-c2nc3c4ccccc4ccn3c2Cc2ccsc2)cc1 | x | -1% | x | x | x | x
Cc1nc2nc[nH]n2c(=O)c1CCC(=O)Nc1ccc(F)cc1 | 5%[59 µM] | x | 58% | -6% | x | -5%
Cc1ccsc1/C=N/n1c(-c2cc(-c3ccccc3)n[nH]2)n[nH]c1=S | 2.5µM* | u | -3% | u | 71µM* | -12%
COCCn1nnnc1CN1CCOCC1 | 50µM* | -11% | 7% | -22% | -2% | -6%
CC(C)(C)c1ccc(OCC(=O)OCCNC(=O)c2cccnc2)cc1 | 50µM* | 1% | 36% | -23% | 7% | 5%
CC(=O)Nc1ccc(C2Sc3ccccc3NC3=C2C(=O)c2ccccc23)cc1 (stereo not given) | 18µM* | x | u | 13µM* | x | x
